Of roughly 7,900 targets only a part is listed; those with a hit were picked by preference. About 0.6% of all pairs of compound and target were hits. Unmarked numbers belong to inactive results.
How the values were obtained:
Assay in all cases: log2 fold change, soluble protein after heating vs DMSO (PISA); higher = thermal stabilisation; K562 cells, 10 uM, 30 min; active = over 0.2 and 3.5 SD of the protein, either way, in both replicates (recomputed)
[1] = compound: C1=CC=C(C=C1)[C@H](COC2=CC3=C(C=C2)NC(=O)N3)NC(=O)C4=CC=CN(C4=O)CC5=CC(=C(C=C5)F)F
Procedure, shortened: (§1)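 Soluble protein was quantified by TMTpro 16plex LC-MS/MS after channel sums were equalised. It was obtained as the supernatant after 21,000xg for 90 min from pooled aliquots of K562 cells (2×10^6 cells/mL, 10 μM compound, 30 min) heated for 3 min across 48°C-58°C and extracted in PBS with 0.5% NP-40 at 4°C. Thermal stability values are relative to control samples and come from duplicates. They are given as log2 fold changes.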

[2] = compound: CC1=C(SC2=C1C(=N[C@H](C3=NN=C(N32)C)CC(=O)N)C4=CC=C(C=C4)Cl)C
Procedure, shortened: as §1

[3] = compound: CC1=C2C(=CC=C1)N=C(N(C2=O)C3=CC=CC=C3C)CN4C=NC5=C(N=CN=C54)N
Procedure, shortened: as §1

[4] = compound: Cc1sc2c(c1C)C(c1ccc(Cl)cc1)=N[C@@H](CC(=O)OC(C)(C)C)c1nnc(C)n1-2
Procedure, shortened: as §1

[5] = compound: c1ccc([C@@H]2C[C@H]2NC2CCNCC2)cc1
Procedure, shortened: as §1

Sequence of UniProt O60749 (O60749 whole entry, looked up): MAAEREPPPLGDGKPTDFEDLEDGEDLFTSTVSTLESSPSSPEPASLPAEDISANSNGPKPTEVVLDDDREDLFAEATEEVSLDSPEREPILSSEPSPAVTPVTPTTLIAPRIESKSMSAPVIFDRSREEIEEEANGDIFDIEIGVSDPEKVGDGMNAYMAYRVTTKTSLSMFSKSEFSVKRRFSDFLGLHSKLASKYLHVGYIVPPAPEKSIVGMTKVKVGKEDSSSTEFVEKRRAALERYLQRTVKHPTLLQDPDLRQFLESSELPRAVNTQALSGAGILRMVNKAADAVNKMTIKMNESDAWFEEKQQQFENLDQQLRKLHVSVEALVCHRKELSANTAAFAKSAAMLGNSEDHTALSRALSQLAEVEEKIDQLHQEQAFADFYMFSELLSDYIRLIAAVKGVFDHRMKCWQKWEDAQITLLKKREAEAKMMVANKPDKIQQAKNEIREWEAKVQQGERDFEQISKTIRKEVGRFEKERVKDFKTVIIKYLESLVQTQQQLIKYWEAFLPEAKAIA
Sequence of UniProt Q9Y6J9 (Q9Y6J9 whole entry, looked up): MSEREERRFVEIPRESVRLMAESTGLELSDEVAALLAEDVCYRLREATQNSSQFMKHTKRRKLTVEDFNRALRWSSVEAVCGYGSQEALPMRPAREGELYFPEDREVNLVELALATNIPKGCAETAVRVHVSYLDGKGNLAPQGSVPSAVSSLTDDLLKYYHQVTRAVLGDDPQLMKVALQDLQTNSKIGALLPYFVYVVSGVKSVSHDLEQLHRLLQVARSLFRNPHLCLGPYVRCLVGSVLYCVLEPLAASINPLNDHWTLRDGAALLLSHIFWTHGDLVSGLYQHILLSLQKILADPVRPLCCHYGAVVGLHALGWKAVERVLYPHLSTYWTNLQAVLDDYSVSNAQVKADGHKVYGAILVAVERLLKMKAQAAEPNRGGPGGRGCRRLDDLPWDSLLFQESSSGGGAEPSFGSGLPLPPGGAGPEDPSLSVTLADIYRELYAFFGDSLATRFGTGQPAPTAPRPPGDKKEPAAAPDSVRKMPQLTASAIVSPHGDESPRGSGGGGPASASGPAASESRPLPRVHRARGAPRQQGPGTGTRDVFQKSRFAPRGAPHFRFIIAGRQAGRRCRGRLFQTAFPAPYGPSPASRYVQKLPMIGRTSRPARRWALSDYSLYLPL
Sequence of UniProt O76062 (O76062 whole entry, looked up): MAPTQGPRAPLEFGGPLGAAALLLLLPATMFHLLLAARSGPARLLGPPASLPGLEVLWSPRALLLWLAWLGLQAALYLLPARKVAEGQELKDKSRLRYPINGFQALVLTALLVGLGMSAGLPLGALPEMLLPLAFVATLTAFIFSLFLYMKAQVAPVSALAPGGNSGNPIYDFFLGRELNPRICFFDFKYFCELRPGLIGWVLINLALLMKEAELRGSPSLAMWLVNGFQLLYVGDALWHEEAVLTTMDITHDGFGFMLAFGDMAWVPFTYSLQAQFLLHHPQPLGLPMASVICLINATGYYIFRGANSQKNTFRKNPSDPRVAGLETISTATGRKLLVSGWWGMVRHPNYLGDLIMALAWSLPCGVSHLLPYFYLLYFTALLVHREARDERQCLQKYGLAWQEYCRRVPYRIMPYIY
Sequence of UniProt Q6XR72 (Q6XR72 whole entry, looked up): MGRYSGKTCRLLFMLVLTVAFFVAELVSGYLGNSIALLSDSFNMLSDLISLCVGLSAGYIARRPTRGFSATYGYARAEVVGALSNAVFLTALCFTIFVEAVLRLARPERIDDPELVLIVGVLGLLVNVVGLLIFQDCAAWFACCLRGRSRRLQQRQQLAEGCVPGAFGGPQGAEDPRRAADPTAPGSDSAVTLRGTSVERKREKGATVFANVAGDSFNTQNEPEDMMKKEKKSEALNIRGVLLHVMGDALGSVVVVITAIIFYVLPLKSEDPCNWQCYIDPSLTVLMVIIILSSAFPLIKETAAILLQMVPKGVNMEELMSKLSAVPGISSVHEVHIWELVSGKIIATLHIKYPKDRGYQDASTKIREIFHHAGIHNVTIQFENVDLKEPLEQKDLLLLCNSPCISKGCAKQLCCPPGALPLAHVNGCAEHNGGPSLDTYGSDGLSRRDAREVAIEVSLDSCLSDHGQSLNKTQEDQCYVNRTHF
Sequence of UniProt P35270 (P35270 whole entry, looked up): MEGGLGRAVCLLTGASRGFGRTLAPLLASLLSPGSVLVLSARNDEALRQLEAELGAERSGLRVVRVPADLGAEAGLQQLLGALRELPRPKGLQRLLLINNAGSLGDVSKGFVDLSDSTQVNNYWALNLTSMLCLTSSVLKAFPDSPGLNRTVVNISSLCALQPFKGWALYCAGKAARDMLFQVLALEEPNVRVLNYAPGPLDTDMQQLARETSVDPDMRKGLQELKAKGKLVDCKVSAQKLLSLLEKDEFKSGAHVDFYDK
Sequence of UniProt O60271 (O60271 whole entry, looked up): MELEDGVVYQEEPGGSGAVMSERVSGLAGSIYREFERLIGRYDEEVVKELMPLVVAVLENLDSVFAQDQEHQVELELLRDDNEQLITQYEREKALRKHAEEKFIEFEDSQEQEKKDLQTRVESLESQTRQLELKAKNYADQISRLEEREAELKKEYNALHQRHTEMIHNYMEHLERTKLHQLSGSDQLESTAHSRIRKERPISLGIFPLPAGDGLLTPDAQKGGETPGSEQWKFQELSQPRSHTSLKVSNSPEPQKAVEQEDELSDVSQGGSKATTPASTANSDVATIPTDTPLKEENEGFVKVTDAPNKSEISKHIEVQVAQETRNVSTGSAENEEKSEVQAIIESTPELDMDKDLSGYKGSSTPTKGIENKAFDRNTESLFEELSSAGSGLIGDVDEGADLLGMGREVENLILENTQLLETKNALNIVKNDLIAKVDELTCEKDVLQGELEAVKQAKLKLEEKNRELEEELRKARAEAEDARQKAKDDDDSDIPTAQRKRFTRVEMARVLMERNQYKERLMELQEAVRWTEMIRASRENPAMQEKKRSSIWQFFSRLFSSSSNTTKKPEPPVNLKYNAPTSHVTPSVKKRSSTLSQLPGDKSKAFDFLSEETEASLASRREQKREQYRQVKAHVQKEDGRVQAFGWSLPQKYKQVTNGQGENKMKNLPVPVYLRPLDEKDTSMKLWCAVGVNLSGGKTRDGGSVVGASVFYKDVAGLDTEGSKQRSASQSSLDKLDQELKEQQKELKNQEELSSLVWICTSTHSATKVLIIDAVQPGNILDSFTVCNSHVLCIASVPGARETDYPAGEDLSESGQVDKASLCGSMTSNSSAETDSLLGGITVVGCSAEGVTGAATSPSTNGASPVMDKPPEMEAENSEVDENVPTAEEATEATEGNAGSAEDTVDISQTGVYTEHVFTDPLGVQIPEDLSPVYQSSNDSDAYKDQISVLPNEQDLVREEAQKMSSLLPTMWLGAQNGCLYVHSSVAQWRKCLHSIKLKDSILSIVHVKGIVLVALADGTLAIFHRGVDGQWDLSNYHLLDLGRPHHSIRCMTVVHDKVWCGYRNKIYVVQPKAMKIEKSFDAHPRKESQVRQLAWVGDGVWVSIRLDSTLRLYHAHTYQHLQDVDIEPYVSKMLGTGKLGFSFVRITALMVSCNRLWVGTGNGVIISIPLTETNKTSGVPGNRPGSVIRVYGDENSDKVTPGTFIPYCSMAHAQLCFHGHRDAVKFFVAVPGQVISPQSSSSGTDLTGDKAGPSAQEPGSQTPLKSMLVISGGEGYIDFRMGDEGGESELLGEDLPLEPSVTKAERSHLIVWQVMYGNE
Sequence of UniProt P42229 (P42229 whole entry, looked up): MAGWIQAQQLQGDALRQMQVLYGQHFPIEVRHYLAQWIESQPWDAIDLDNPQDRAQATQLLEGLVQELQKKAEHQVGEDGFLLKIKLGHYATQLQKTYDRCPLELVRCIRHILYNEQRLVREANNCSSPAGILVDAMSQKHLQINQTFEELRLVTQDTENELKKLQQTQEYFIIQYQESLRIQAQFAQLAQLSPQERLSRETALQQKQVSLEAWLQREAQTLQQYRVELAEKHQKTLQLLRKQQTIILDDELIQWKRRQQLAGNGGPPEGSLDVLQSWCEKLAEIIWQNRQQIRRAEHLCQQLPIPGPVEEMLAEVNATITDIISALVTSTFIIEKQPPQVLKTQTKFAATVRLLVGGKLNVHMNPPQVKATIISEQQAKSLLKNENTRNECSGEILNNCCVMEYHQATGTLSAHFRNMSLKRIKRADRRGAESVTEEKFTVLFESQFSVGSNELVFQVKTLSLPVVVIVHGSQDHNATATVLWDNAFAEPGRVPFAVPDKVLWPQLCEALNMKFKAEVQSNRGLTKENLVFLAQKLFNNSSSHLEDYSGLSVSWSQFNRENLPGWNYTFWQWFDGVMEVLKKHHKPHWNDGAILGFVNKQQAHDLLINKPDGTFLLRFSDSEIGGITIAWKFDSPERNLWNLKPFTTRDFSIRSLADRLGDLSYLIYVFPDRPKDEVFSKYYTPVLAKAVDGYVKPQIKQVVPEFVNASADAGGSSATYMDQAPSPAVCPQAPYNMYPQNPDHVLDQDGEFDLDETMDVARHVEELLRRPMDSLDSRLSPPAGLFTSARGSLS
Sequence of UniProt Q9BZJ4 (Q9BZJ4 whole entry, looked up): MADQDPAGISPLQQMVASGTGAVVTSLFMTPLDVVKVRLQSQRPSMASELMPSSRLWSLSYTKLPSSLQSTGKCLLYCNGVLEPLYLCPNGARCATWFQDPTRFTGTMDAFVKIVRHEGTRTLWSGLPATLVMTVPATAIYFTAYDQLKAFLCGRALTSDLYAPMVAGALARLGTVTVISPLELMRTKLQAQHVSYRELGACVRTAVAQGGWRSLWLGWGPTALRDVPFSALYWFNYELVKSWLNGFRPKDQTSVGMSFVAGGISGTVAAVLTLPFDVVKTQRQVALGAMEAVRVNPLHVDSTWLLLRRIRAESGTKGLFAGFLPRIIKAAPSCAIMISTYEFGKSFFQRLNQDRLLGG
Sequence of UniProt P62318 (P62318 whole entry, looked up): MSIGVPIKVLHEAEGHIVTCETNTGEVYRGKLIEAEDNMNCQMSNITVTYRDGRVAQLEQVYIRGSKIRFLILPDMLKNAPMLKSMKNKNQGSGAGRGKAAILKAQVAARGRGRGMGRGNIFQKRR
Sequence of UniProt P62072 (P62072 whole entry, looked up): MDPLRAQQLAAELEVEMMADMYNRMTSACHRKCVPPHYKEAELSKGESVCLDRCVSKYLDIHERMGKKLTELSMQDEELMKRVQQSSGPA

Target | log2 fold change [1] | log2 fold change [2] | log2 fold change [3] | log2 fold change [4] | log2 fold change [5]
STXBP2 isoform 3 (UniProt Q15833) | -0.15 | -0.05 | 0.071 | 0.031 | -0.03
TCERG1 (UniProt O14776) | -0.1 | 0.106 | 0.182 | -0.065 | -0.033
SSX2 (UniProt Q16385) | 0.008 | -0.024 | 0.038 | -0.021 | 0.023
TEX264 (UniProt Q9Y6I9) | -0.024 | 0.03 | -0.072 | -0.084 | -0.02
TACC2 (UniProt O95359) | -0.031 | -0.03 | 0.166 | 0.011 | 0.05
SLC25A39 (UniProt Q9BZJ4) | 0.031 | -0.166 | 0.149 | 0.09 | 0.019
SPG11 (UniProt Q96JI7) | 0.095 | 0.05 | 0.444 | 0.24 | 0.083
SPAG9 isoform 4 (UniProt O60271) | 0.15 | 0.006 | -0.048 | 0.028 | 0.025
SMAD2 (UniProt Q15796) | -0.014 | 0.022 | 0.056 | -0.02 | -0.066
SNRPD3 (UniProt P62318) | 0.035 | -0.029 | 0 | 0.106 | 0.036
TGFBRAP1 (UniProt Q8WUH2) | -0.021 | 0.03 | 0.075 | -0.105 | -0.004
TIMM13 (UniProt Q9Y5L4) | -0.049 | 0.049 | 0.012 | -0.035 | 0.013
STAT5A (UniProt P42229) | -0.028 | 0.058 | 0.134 | -0.006 | 0.008
SLC35B1 isoform 2 (UniProt P78383) | -0.166 | -0.233 | 0.146 | -0.215 | 0.027
SLC30A10 (UniProt Q6XR72) | 0.066 | -0.005 | 0.113 | -0.003 | 0.059
SYMPK (UniProt Q92797) | -0.127 | 0.034 | 0.101 | -0.006 | 0.02
SLK isoform 2 (UniProt Q9H2G2) | 0.016 | 0.034 | 0.042 | 0.021 | -0.005
TMBIM6 isoform 2 (UniProt P55061) | -0.037 | -0.022 | 0.041 | -0.03 | 0.041
SPAST (UniProt Q9UBP0) | -0.057 | 0.026 | 0.117 | -0.016 | -0.085

Target | log2 fold change [1] | log2 fold change [2] | log2 fold change [3] | log2 fold change [4] | log2 fold change [5]
SNX3 (UniProt O60493) | -0.057 | 0 | 0.105 | -0.006 | -0.064
STX7 (UniProt O15400) | 0.023 | 0.01 | 0.027 | -0.011 | -0.011
TFR2 (UniProt Q9UP52) | 0.01 | 0.018 | 0.004 | 0.007 | 0.026
STX17 (UniProt P56962) | 0.03 | 0.006 | 0.029 | 0.004 | -0.058
SRSF6 (UniProt Q13247) | -0.071 | -0.453 | -0.109 | 0.217 | 0.015
TARS2 (UniProt Q9BW92) | -0.018 | 0.025 | 0.101 | -0.019 | -0.023
SUN2 (UniProt Q9UH99) | 0.029 | -0.004 | -0.025 | 0.025 | -0.015
SNX2 (UniProt O60749) | -0.015 | 0.069 | 0.066 | -0.026 | -0.079
SRPRA (UniProt P08240) | 0.001 | -0.032 | 0.031 | -0.061 | -0.038
SPINDOC (UniProt Q9BUA3) | 0.03 | 0.02 | -0.066 | 0.145 | 0.041
TM9SF2 (UniProt Q99805) | 0.018 | 0.035 | 0.054 | -0.044 | -0.028
SOAT1 (UniProt P35610) | -0.023 | 0.037 | 0.071 | 0.802 (active) | 0.001
SPR (UniProt P35270) | 0.026 | 0.04 | 0.031 | -0.058 | -0.105
TIMM44 (UniProt O43615) | -0.099 | 0.043 | 0.088 | 0.008 | -0.017
TAF9 (UniProt Q16594) | 0.046 | -0.043 | -0.114 | 0.049 | 0.019
SNW1 (UniProt Q13573) | 0.03 | 0.015 | -0.036 | 0.055 | -0.035
TCOF1 isoform 6 (UniProt Q13428) | 0.209 | 0.151 | -0.251 | 0.271 | 0.029
TIMM10 (UniProt P62072) | -0.013 | -0.043 | 0.042 | -0.033 | 0.022
SRSF10 (UniProt O75494) | 0.001 | -0.475 | -0.187 | 0.249 | 0.17

Target | log2 fold change [1] | log2 fold change [2] | log2 fold change [3] | log2 fold change [4] | log2 fold change [5]
TERF2IP (UniProt Q9NYB0) | 0.003 | 0.01 | 0.004 | -0.01 | 0.066
THADA (UniProt Q6YHU6) | -0.06 | 0.066 | 0.011 | -0.027 | -0.032
SQSTM1 (UniProt Q13501) | 0 | 0.097 | -0.128 | 0.096 | 0.012
TCOF1 isoform 4 (UniProt Q13428) | 0.016 | 0.006 | 0.018 | 0.033 | 0.042
TAF6L (UniProt Q9Y6J9) |  | -0.209 |  | 0.048 | 0.073
SSB (UniProt E7ERC4) |  |  | 0.188 |  | 
TM7SF2 (UniProt O76062) |  | 0.182 | -0.129 |  | 0.159
THYN1 (UniProt Q9P016) | -0.024 | 0.044 | 0.043 | 0.01 | -0.067
TM7SF3 (UniProt Q9NS93) | -0.058 | 0.104 |  | -0.037 | 0.196
STEAP3 isoform 2 (UniProt Q658P3) | -0.011 | 0 | 0.022 | -0.034 | -0.04
SRFBP1 (UniProt Q8NEF9) | 0.011 | -0.14 |  | 0.048 | -0.013
SSB (UniProt P05455) | -0.02 | 0.088 | 0.014 | 0.007 | 0.055
TCOF1 isoform 3 (UniProt Q13428) |  |  |  | -0.093 | 
SLC9A6 isoform 3 (UniProt Q92581) | -0.057 | 0.003 |  | -0.005 | 0.089
SSBP4 (UniProt Q9BWG4) | 0.086 |  |  | 0.037 | 
SLC25A4 (UniProt P12235) | -0.001 | -0.034 | 0.062 | -0.049 | 0.05
SRSF9 (UniProt Q13242) | 0.045 | -0.452 | -0.38 |  | 0.041
TBC1D20 isoform 3 (UniProt Q96BZ9) | 0.017 | 0.069 | -0.021 |  | -0.403 (active)

From the supplement of paper PMC10849652
